# Data as given in PubChem BioAssay (NCATS).
# Where “and” joins values, the source holds several entries; their conditions need not be identical. Identical values can stand only once. Results filed as inconclusive are left out. A call without a number means that no potency is given here. Calls of active or inactive are those of the source. Unless noted, calls follow the shape of the full dose curve.
# How the values were obtained:
# [1] = biological target: Estrogen receptor (Homo sapiens) (UniProt P03372); test: qHTS assay for small molecule antagonists of estrogen receptor alpha signaling (AID 588513; active = well fitted curve in the direction sought with a large enough effect in the signal ratio, with a control signal flat, not every such curve was filed as active; the % refers to the signal ratio)
# Procedure, shortened: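 ER-alpha-UAS-bla GripTite HEK 293 cells in 2% charcoal/dextran-treated FBS medium; compounds titrated (1:2, duplicate), then stimulated with 0.5 nM 17-beta-estradiol for 18 h at 37C. CCF4 beta-lactamase fluorescence; Hill-fit IC50 and efficacy.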
# [2] = biological target: Estrogen receptor (Homo sapiens) (UniProt P03372); test: qHTS assay for small molecule agonists of estrogen receptor alpha signaling (AID 588514); also: nearly all actives have a fitted effect of over 70% in size; also: potency is read from the fitted curve at half-maximal effect
# Procedure, shortened: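 Efficacy is expressed against 20 nM 17-beta-estradiol (100%) and DMSO basal (0%); EC50 from Hill equation. Assay: beta-lactamase reporter in ER-alpha-UAS-bla HEK 293 cells, 18 h compound incubation, CCF4 detection.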
# [3] = biological target: Glucocorticoid receptor (Homo sapiens) (UniProt P04150); test: qHTS assay for small molecule agonists of glucocorticoid receptor signaling (AID 588532; active = well fitted curve in the direction sought with a large enough effect in the signal ratio, with a control signal flat; the % refers to the signal ratio); settings: HeLa MMTV-bla, beta-lactamase ratio, agonist, 18 h; stronger effect = higher value; percent of dexamethasone control, DMSO zero
# Procedure, shortened: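 Cells were plated and rested 3-5 h at 37 C, compounds were added in titration and incubated 18 h, then CCF4 substrate was loaded for 2 h at RT before reading blue/green fluorescence. EC50 came from Hill-equation fitting.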
# [4] = biological target: Glucocorticoid receptor (Homo sapiens) (UniProt P04150); test: qHTS assay for small molecule antagonists of glucocorticoid receptor signaling (AID 588533; active = well fitted inhibition curve with a large enough effect in the signal ratio, with a control signal flat, not every such curve was filed as active; the % refers to the signal ratio)
# Procedure, shortened: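 Antagonist-mode qHTS: compound titrations added to GRE-bla HeLa cells, then dexamethasone 2 nM final; 18 h, 37 C. CCF4 FRET fluorescence normalized to dexamethasone and DMSO; IC50 from Hill fit.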
# [5] = biological target: Peroxisome proliferator-activated receptor gamma (Homo sapiens) (UniProt P37231); test: qHTS assay for small molecule agonists of peroxisome proliferator-activated receptor gamma signaling (AID 588536; active = well fitted curve in the direction sought with a large enough effect in the signal ratio, with a control signal flat, not every such curve was filed as active; the % refers to the signal ratio)
# Procedure, shortened: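 Using GeneBLAzer HEK293 cells, response was quantified by CCF4 fluorescence and normalized between basal DMSO (0%) and rosiglitazone 2 uM (100%); curves yielded half-maximal stimulation concentration and efficacy.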
# [6] = biological target: Peroxisome proliferator-activated receptor gamma (Homo sapiens) (UniProt P37231); test: qHTS assay for small molecule antagonists of peroxisome proliferator-activated receptor gamma signaling (AID 588537; active = well fitted inhibition curve with a large enough effect in the signal ratio, with a control signal flat, not every such curve was filed as active; the % refers to the signal ratio;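 also: reporter cells co-stimulated with 50 nM rosiglitazone agonist during compound treatment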)
# Procedure, shortened: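 Fluorescence at 460 and 530 nm (405 nm excitation) reported beta-lactamase cleavage of CCF4 after 2 h room-temperature loading. HEK293 reporter cells in 1% charcoal/dextran-treated FBS had received compound and rosiglitazone for 16 h.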
# [7] = biological target: Vitamin D3 receptor (Homo sapiens) (UniProt P11473); test: qHTS assay for small molecule antagonists of vitamin D receptor signaling (AID 588541);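 also: receptor activated by calcitriol during compound treatment; series mostly up to about 77 µM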
# Procedure, shortened: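 VDR-UAS-bla HEK293T cells in 2% charcoal-stripped FBS were stimulated with 1-alpha,25-dihydroxyvitamin D3 (3 nM final) plus compound for 16 h at 37 C. The beta-lactamase CCF4 readout was normalized to 50 nM agonist and DMSO, and Hill fits gave IC50.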
# [8] = biological target: Vitamin D3 receptor (Homo sapiens) (UniProt P11473); test: qHTS assay for small molecule agonists of vitamin D receptor signaling (AID 588543)
# Procedure, shortened: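 VDR-UAS-bla HEK293T cells, 2000/well, 2% charcoal-stripped FBS; compound titration 16 h at 37 C; CCF4 beta-lactamase ratio read. Normalized to 50 nM 1-alpha,25-dihydroxyvitamin D3 (100%) and DMSO; Hill fit gives EC50, efficacy.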
# [9] = qHTS assay for small molecule agonists of retinoid X receptor alpha signaling (AID 588544); settings: HEK293T RXRa-UAS-bla, beta-lactamase reporter, 18 h; 530 nm emission
# [10] = biological target: Retinoic acid receptor RXR-alpha (Homo sapiens) (UniProt P19793); test: as above
# [11] = biological target: Thyroid hormone receptor beta (Homo sapiens) (UniProt P10828); test: qHTS assay for small molecule agonists of thyroid hormone receptor beta signaling (AID 588545)
# Procedure, shortened: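 In this cell-based screen, titrated compounds act on HEK 293 cells held in medium with 2% charcoal/dextran FBS, NEAA and pyruvate for 18 hrs at 37 C. Responses are expressed relative to T3 (10 nM) as 100% and basal DMSO as 0%.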
# [12] = qHTS assay for small molecule antagonists of retinoid X receptor alpha signaling (AID 588546; active = well fitted inhibition curve with a large enough effect in the signal ratio, with a control signal flat, not every such curve was filed as active; the % refers to the signal ratio;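 also: cells stimulated with 9-cis-retinoic acid as agonist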); settings: HEK293T RXRa-UAS-bla, beta-lactamase ratio, antagonist mode; measured here: W530 green channel, cytotoxicity proxy
# Procedure, shortened: (§1)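 Beta-lactamase reporter inhibition, read as CCF4 fluorescence ratio (ex 405, em 460/530 nm) after 2 h at RT. HEK293T UAS-bla cells, 2500/well, were stimulated with 9-cis-RA at 500 or 100 nM final alongside test compound for 18 h at 37 C.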
# [13] = biological target: Retinoic acid receptor RXR-alpha (Homo sapiens) (UniProt P19793); test: as above; settings: HEK293T RXRa-UAS-bla, beta-lactamase ratio, antagonist mode
# Procedure, shortened: as §1
# [14] = biological target: Thyroid hormone receptor beta (Homo sapiens) (UniProt P10828); test: qHTS assay for small molecule antagonists of thyroid hormone receptor beta signaling (AID 588547; active = well fitted inhibition curve with a large enough effect in the signal ratio, with a control signal flat, not every such curve was filed as active; the % refers to the signal ratio;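 also: cells stimulated with 0.4 nM T3 agonist during compound exposure; series mostly up to about 77 µM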); settings: TR-UAS-bla HEK293, beta-lactamase ratio, antagonist mode, 18 h
# Procedure, shortened: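 TR-UAS-bla GripTite HEK293 cells in 2% charcoal/dextran FBS medium; compounds 0.59 nM to 92 uM with T3 at 0.4nM final, 18 h at 37 C. Beta-lactamase read by CCF4 fluorescence (460/530 nm); Hill fits gave IC50 and efficacy.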
# [15] = biological target: Voltage-gated inwardly rectifying potassium channel KCNH2 (Homo sapiens) (UniProt Q12809); test: qHTS Assay for Small Molecule Inhibitors of the Human hERG Channel Activity (AID 588834; active = well fitted inhibition curve with a large enough effect;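 also: lower thallium flux fluorescence means stronger hERG block; nearly all actives have a fitted effect of over 50% in size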; also: potency is read from the fitted curve at half-maximal effect)
# Procedure, shortened: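 Thallium serves as surrogate for K+ influx through BacMam-delivered hERG in U2OS cells. Compounds are added for about 10 minutes after dye loading; stimulation buffer then starts flux, monitored kinetically on FDSS.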
# [16] = biological target: Bile acid receptor (Homo sapiens) (UniProt Q96RI1); test: qHTS assay for small molecule antagonists of farnesoid X receptor signaling (AID 588526)
# Procedure, shortened: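 Antagonist mode: titrated compounds tested against chenodeoxycholic acid stimulation (normalized to 50 uM CDCA and DMSO) in GeneBLAzer HEK293T cells for 16 h. Beta-lactamase read by CCF4 fluorescence; IC50 from Hill fits.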
# [17] = qHTS assay for small molecule antagonists of peroxisome proliferator-activated receptor delta signaling (AID 588535; active = well fitted inhibition curve with a large enough effect in the signal ratio, with a control signal flat, not every such curve was filed as active; the % refers to the signal ratio;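 as to max response: cells co-treated with a PPAR-delta agonist as stimulator during compound exposure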); settings: HEK293T PPARd-UAS-bla, beta-lactamase FRET ratio, 18 h; 460 nm channel
# Procedure, shortened: (§2)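 Fluorescence from CCF4-loaded GeneBLAzer PPAR-delta-UAS-bla HEK293T cells (2 hrs RT loading) quantified reporter inhibition after an 18 hr, 37 C compound exposure across a titration.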
# [18] = biological target: Peroxisome proliferator-activated receptor delta (Homo sapiens) (UniProt Q03181); test: as above
# Procedure, shortened: as §2
# [19] = biological target: Androgen receptor (Homo sapiens) (UniProt P10275); test: qHTS assay for small molecule antagonists of androgen receptor signaling (AID 588516; active = well fitted curve in the direction sought with a large enough effect in the signal ratio, with a control signal flat, not every such curve was filed as active; the % refers to the signal ratio)
# Procedure, shortened: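 AR-UAS-bla GripTite HEK 293 cells (2000/well) treated with compound titrations plus 10 nM R1881 for 16 h at 37C. Beta-lactamase read by CCF4 FRET (460/530 nm); IC50 from Hill fits, normalized to R1881 and DMSO control wells.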
# [20] = biological target: Androgen receptor (Homo sapiens) (UniProt P10275); test: qHTS assay for small molecule agonists of androgen receptor signaling (AID 588515; active = well fitted curve in the direction sought with a large enough effect in the signal ratio, with a control signal flat; the % refers to the signal ratio); settings: AR-UAS-bla HEK293, beta-lactamase ratio, agonist 16 h; stronger effect = higher value
# Procedure, shortened: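 Stimulation of an AR-responsive β-lactamase reporter in GripTite HEK293 cells was measured after 16 h compound exposure at 37 °C, via CCF4 fluorescence after 2 h RT. EC50 from Hill fits, normalized to R1881 at 30 nM.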
# Sequence of Peroxisome proliferator-activated receptor gamma (Homo sapiens) (P37231 whole entry, looked up): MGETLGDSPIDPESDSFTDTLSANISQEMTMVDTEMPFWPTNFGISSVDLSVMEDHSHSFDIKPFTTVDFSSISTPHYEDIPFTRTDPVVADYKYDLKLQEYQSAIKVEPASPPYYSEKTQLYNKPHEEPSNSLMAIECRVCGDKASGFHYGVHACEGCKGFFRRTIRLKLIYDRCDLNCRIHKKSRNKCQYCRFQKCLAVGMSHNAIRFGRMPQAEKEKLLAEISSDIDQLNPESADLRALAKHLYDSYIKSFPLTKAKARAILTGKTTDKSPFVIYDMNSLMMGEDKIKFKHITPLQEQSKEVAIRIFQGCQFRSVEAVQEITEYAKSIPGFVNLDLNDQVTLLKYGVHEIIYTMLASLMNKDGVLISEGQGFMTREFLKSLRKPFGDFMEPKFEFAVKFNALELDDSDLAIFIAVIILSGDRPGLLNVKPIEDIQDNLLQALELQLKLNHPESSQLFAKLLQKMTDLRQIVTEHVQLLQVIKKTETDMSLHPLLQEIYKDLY
# Sequence of Estrogen receptor (Homo sapiens) (P03372 whole entry, looked up): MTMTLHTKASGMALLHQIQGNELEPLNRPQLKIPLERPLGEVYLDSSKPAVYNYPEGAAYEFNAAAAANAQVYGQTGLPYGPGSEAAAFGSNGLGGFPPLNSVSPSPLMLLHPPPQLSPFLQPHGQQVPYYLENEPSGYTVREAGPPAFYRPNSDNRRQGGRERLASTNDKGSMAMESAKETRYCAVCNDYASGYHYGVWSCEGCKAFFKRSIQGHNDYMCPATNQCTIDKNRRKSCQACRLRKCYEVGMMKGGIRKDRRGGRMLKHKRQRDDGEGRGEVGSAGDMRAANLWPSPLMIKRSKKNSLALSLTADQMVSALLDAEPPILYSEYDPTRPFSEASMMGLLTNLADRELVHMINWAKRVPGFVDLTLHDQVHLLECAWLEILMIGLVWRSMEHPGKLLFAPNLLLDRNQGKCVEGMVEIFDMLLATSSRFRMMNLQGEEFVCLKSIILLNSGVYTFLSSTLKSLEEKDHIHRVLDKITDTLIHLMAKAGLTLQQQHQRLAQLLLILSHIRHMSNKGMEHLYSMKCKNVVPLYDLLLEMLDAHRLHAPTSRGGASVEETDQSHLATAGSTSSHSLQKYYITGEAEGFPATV
# Sequence of Vitamin D3 receptor (Homo sapiens) (P11473 whole entry, looked up): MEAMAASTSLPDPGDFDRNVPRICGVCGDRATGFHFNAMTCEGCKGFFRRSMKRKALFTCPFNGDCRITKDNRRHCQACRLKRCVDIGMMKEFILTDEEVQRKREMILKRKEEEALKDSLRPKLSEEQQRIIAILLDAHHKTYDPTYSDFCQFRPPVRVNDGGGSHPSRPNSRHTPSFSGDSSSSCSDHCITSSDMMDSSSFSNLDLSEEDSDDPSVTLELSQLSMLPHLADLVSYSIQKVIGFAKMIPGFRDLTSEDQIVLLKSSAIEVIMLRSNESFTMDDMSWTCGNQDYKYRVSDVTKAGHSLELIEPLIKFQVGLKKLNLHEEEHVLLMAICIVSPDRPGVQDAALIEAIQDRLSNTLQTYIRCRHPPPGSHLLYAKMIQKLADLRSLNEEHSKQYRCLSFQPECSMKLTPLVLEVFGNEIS
# Sequence of Peroxisome proliferator-activated receptor delta (Homo sapiens) (Q03181 whole entry, looked up): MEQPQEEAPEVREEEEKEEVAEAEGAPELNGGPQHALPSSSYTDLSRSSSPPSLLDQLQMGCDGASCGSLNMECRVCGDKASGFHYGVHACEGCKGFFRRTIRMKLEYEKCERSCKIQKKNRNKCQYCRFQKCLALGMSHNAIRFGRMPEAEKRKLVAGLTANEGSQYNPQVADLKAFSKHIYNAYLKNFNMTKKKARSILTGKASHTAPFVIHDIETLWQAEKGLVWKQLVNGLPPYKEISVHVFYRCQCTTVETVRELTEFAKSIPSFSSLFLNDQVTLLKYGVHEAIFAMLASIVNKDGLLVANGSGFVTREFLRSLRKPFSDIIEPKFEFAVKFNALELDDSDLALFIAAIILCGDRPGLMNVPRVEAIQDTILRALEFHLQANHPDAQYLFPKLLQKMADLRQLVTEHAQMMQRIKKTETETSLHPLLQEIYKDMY
# Sequence of Bile acid receptor (Homo sapiens) (Q96RI1 whole entry, looked up): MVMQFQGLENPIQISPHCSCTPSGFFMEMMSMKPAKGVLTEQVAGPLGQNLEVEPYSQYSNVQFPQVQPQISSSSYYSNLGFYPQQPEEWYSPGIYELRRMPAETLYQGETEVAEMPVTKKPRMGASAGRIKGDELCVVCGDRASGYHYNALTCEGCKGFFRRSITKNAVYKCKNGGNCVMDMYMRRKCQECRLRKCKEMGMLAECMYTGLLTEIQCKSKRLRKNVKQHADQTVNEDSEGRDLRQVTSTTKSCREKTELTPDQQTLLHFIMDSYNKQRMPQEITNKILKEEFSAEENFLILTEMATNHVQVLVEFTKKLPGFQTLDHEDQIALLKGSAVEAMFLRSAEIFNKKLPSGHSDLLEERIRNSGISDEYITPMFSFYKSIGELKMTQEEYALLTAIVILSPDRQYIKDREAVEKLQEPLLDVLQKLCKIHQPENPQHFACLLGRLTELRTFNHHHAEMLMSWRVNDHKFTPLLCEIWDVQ
# Sequence of Retinoic acid receptor RXR-alpha (Homo sapiens) (P19793 whole entry, looked up): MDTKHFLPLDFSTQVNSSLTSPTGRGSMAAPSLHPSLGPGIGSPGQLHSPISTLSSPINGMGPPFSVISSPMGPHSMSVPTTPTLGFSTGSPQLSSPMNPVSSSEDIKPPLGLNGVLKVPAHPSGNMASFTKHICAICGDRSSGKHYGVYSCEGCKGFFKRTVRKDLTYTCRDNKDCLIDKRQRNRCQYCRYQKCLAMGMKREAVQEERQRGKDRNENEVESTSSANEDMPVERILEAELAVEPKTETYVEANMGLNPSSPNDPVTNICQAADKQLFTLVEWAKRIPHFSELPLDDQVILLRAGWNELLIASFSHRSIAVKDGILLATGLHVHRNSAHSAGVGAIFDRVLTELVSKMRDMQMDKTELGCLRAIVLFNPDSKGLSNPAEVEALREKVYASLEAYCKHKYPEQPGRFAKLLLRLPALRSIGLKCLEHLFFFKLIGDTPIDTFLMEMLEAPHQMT
# Sequence of Voltage-gated inwardly rectifying potassium channel KCNH2 (Homo sapiens) (Q12809 whole entry, looked up): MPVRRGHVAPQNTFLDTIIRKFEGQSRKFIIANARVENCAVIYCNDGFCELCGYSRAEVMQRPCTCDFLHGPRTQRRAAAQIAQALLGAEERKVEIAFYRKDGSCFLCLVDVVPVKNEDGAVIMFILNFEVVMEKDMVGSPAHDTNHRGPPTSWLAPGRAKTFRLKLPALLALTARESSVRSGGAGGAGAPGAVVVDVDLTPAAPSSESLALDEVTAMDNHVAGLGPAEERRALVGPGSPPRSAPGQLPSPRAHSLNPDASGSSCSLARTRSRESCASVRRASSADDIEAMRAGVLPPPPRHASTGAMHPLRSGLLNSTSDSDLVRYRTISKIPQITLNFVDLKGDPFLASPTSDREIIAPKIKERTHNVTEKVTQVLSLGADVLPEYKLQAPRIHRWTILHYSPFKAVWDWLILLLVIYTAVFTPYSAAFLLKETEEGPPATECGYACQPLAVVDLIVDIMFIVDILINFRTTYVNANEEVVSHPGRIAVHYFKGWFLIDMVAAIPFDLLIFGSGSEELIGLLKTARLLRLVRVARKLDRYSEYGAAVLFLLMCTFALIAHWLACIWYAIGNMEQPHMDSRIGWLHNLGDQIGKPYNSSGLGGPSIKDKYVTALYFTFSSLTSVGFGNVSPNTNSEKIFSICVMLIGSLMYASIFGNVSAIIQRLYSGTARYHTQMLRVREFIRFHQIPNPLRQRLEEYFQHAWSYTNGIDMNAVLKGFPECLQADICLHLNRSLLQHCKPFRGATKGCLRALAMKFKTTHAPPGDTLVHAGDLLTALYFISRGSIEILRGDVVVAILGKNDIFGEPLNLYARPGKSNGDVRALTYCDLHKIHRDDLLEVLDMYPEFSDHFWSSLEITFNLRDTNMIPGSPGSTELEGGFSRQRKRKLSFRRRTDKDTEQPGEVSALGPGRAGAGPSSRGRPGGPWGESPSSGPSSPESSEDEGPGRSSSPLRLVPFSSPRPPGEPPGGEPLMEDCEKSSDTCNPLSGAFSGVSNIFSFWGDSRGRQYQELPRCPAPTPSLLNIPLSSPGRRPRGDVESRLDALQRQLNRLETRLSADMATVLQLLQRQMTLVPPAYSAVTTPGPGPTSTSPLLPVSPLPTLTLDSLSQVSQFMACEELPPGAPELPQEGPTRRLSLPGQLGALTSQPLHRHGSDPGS
# Sequence of Thyroid hormone receptor beta (Homo sapiens) (P10828 whole entry, looked up): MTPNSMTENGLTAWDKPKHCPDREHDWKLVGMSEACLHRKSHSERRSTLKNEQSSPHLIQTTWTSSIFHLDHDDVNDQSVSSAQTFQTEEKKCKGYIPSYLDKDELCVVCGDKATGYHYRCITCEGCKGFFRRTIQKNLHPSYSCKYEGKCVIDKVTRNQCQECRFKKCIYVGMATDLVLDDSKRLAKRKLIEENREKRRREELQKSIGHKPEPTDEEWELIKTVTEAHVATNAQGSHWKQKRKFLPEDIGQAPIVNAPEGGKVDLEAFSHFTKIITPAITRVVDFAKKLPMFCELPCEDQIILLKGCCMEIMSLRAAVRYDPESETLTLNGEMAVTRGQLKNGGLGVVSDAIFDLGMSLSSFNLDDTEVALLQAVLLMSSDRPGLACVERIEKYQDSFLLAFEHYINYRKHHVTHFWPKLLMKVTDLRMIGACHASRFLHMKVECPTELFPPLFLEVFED
SMILES,Potency [1],Potency [2],activation [3],Potency [4],outcome [5],outcome [6],outcome [7],outcome [8],max response [9],outcome [10],outcome [11],max response [12],max response [13],activity change % (negative = inhibition) [14],Potency [15],outcome [16],max response [17],outcome [18],outcome [19],activation [20]
OC[C@H]1O[C@@H]2O[C@H]3[C@H](O)[C@@H](O)[C@@H](O[C@H]4[C@H](O)[C@@H](O)[C@@H](O[C@H]5[C@H](O)[C@@H](O)[C@@H](O[C@H]6[C@H](O)[C@@H](O)[C@@H](O[C@H]7[C@H](O)[C@@H](O)[C@@H](O[C@H]1[C@H](O)[C@H]2O)O[C@@H]7CO)O[C@@H]6CO)O[C@@H]5CO)O[C@@H]4CO)O[C@@H]3CO,inactive,11.2 µM (active),3.77% (inactive) and 9.85% (inactive),inactive,inactive,inactive,inactive,inactive,1.28% and -5.56%,inactive,inactive,2.15% and -14.7%,-7.96% (inactive) and -14.1% (inactive),12.7% (inactive) and -5.44% (inactive),inactive,–,–,–,–,–
CCCCC(CC)COS(=O)(=O)O (stereo not given),inactive,inactive,–,–,–,–,inactive,inactive,-9.2%,inactive,inactive,-15.9%,7.69% (inactive),9.71% (inactive),inactive,inactive,-7.66%,inactive,–,–
CC1=CC(=O)NS(=O)(=O)O1,–,–,-3.71% (inactive),inactive,inactive,inactive,inactive,inactive,-7.78%,inactive,inactive,-6.4% and -5.89%,-5.24% (inactive) and 0.185% (inactive),2.81% (inactive),inactive,inactive,2.47% and 22.8%,inactive,–,–
Oc1cccc(O)c1O,inactive,8.91 µM (active),11% (inactive),–,inactive,inactive,inactive,inactive,-4%,inactive,inactive,-1.33%,-0.897% (inactive),-26.7% (inactive),inactive,–,-13.9%,inactive,–,–
C[C@H](CCC(=O)O)[C@H]1CC[C@H]2[C@@H]3CC[C@@H]4C[C@H](O)CC[C@]4(C)[C@H]3C[C@H](O)[C@]12C,inactive,inactive,-6.09% (inactive),–,–,–,inactive,inactive,–,–,inactive,–,–,–,inactive,inactive,–,–,–,–
COC(=O)c1ccccc1O,inactive,inactive,–,–,–,–,inactive,inactive,-1.26% and -12.6%,inactive,inactive,1.7% and -5.56%,-1.72% (inactive) and -1.77% (inactive),-3.85% (inactive),inactive,–,-8.84% and 15.6%,inactive,–,–
OCCOCCOCCO,inactive,inactive,-3.1% (inactive) and -7.85% (inactive),inactive,inactive,inactive,inactive,inactive,-8.79% and -11.6%,inactive,–,-16.7% and -5.33%,0.587% (inactive) and -7.45% (inactive),–,inactive,–,–,–,inactive,–
C=C1C(CCl)(CCl)C2(Cl)C(Cl)C(Cl)C1(Cl)C2(Cl)Cl (stereo not given),–,–,–,–,–,–,–,–,–,–,–,–,–,–,28.2 µM (active) and 15.8 µM (active),–,–,–,–,-14.5% (inactive)
CC(C)CCCCCCc1ccc(O)cc1,–,2.51 µM (active),-1.88% (inactive),inactive,inactive,inactive,inactive,inactive,–,–,inactive,–,–,–,inactive,–,-43.1%,inactive,–,–
OCC(O)CO,inactive,inactive,2.41% (inactive) and -1.45% (inactive),inactive,inactive,inactive,inactive,inactive,-13.7% and 0.479%,inactive,inactive,-6.53% and 10.4%,0.797% (inactive) and 12.5% (inactive),-5.42% (inactive) and 3.32% (inactive),inactive,inactive,-8.63%,inactive,–,–
CC1=CCC2CC1C2(C)C (stereo not given),inactive,inactive,3.24% (inactive),inactive,inactive,inactive,inactive,inactive,-0.211%,inactive,inactive,-2.11%,2.29% (inactive),6.5% (inactive),inactive,–,-1.04%,inactive,–,–
O=c1n(CC2CO2)c(=O)n(CC2CO2)c(=O)n1CC1CO1 (stereo not given),inactive,–,-4.93% (inactive),inactive,–,–,–,inactive,–,–,inactive,19.5%,-59.1% (inactive),-18.3% (inactive) and -20.3% (inactive),inactive,–,–,–,–,–
CC(C)O,inactive,inactive,–,–,inactive,–,inactive,inactive,-10.8%,inactive,–,-15.1%,36.2% (inactive),-11% (inactive),inactive,inactive,15.2%,inactive,–,–
CC[C@H]1OC(=O)[C@H](C)[C@@H](O[C@H]2C[C@@](C)(OC)[C@@H](O)[C@H](C)O2)[C@H](C)[C@@H](O[C@@H]2O[C@H](C)C[C@H](N(C)C)[C@H]2O)[C@](C)(O)C[C@@H](C)CN(C)[C@H](C)[C@@H](O)[C@]1(C)O,inactive,inactive,–,–,inactive,inactive,inactive,inactive,–,–,inactive,13.1%,-8.56% (inactive),-2.15% (inactive),inactive,–,–,–,–,–
Nc1ncnc2c1ncn2[C@H]1CC[C@@H](CO)O1,inactive,inactive,–,–,inactive,inactive,inactive,inactive,11.3% and 13.8%,inactive,inactive,0.911%,-6.41% (inactive),-11% (inactive) and 4.8% (inactive),inactive,inactive,-13.3% and 61.6%,inactive,–,–
NCCO/C=C/[C@H](N)C(=O)O,inactive,inactive,-5.2% (inactive),inactive,inactive,inactive,–,–,-3.57%,inactive,inactive,-8.31%,-9.4% (inactive),19.7% (inactive),inactive,inactive,-3.12%,inactive,–,–
